# Measured values reported in PubChem BioAssay (NCATS).
# Records with an inconclusive call do not appear. Entries that show only a call come without a potency. Unmarked numbers belong to inactive results. The source made the active and inactive calls. Calls come from the whole dose curve; as a rule, active = well fitted curve in the direction sought with a large enough effect; inconclusive = small, poorly fitted or top-dose-only effect, or another doubt; inactive = no such curve, though single readings can be large; an effect the other way counts as inactive or inconclusive.
# Assay: qHTS Assay for Identifying Gametocytocidal Compounds (AID 743244);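 note: actives lower the fluorescent signal which means gametocytes are killed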
# Settings: P. falciparum 3D7 stage III-V gametocytes, alamarBlue, 72 h; max response: active compounds read low
# Outline: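 In this qHTS viability screen, late-stage 3D7 gametocytes are incubated with compound for 72 h, then with alamarBlue for 24 h; reduced resorufin fluorescence marks killing.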
row,Structure (SMILES),max response
1,C=CCOc1ccc(CC(=O)O)cc1Cl,22.7%
2,CC(C)(Oc1ccc(C2CCCc3ccccc32)cc1)C(=O)O (stereo unspecified),-6.04%
3,COc1ccc([C@@H]2CC(=O)c3c(O)cc(O[C@@H]4O[C@H](CO[C@@H]5O[C@@H](C)[C@H](O)[C@@H](O)[C@H]5O)[C@@H](O)[C@H](O)[C@H]4O)cc3O2)cc1O,22.8%
4,O=C(Cc1cccs1)N[C@@H]1C(=O)N2C(C(=O)[O-])=C(C[n+]3ccccc3)CS[C@H]12,7.46%

# Assay: qHTS assay to identify small molecule inhibitors of chordoma cells - UCH-1 (AID 1259355); note: nearly all actives have a fitted effect of over 55% in size
# Settings: UCH-1 chordoma viability, CellTiter-Glo, 48 h, combination, with auranofin plus four topoisomerase inhibitors; series mostly up to 46.1 µM
# Outline: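 Seed 800 cells per well; incubate overnight at 37 C, 5% CO2. Add test compounds (15 concentrations), then the auranofin–topoisomerase-agent combination. Incubate 48hr, add CellTiter-Glo, wait 30min, read luminescence.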
row,Structure (SMILES),Potency
1,CO[C@@]1(NC(=O)C2SC(=C(C(N)=O)C(=O)O)S2)C(=O)N2C(C(=O)O)=C(CSc3nnnn3C)CS[C@@H]21 (stereo partly specified),inactive
2,CC(=O)N=c1sc(S(N)(=O)=O)nn1C,inactive
3,CC(=O)Oc1cc(C(F)(F)F)ccc1C(=O)O,inactive
4,NC(N)=NCC1COc2ccccc2O1 (stereo unspecified),inactive
5,CCCCC[C@H](O)/C=C/[C@@H]1[C@H]2C/C(=C/CCCC(=O)O)O[C@H]2C[C@H]1O,inactive
6,Cc1ccccn1,inactive
7,O=C(O)CCCC/C=C(\c1ccccc1)c1cccnc1,inactive
8,CO[C@H]1C=CO[C@@]2(C)Oc3c(C)c(O)c4c(O)c(cc(O)c4c3C2=O)NC(=O)/C(C)=C\C=C/[C@H](C)[C@H](O)[C@@H](C)[C@@H](O)[C@@H](C)[C@H](OC(C)=O)[C@@H]1C,inactive
9,O=C(O)c1ccc(NC2OC[C@@H](O)[C@H](O)[C@H]2O)cc1 (stereo partly specified),inactive
10,CC(=O)OCC(=O)[C@@]1(O)CC[C@H]2[C@@H]3CCC4=CC(=O)CC[C@]4(C)C3=CC[C@@]21C,inactive
11,Nc1nc(=O)n([C@@H]2CS[C@H](CO)O2)cc1F,inactive
12,O=C(O)c1cc(N=Nc2ccc(O)c(C(=O)O)c2)ccc1O,inactive
13,CC(C)C1=CC2=CC[C@@H]3[C@](C)(CCC[C@@]3(C)C(=O)O)[C@H]2CC1,inactive
14,C[C@@H]1C[C@H]2[C@@H]3CCC4=CC(=O)C=C[C@]4(C)[C@@]3(F)[C@@H](O)C[C@]2(C)[C@@]1(O)C(=O)COC(=O)c1cccc(S(=O)(=O)O)c1,inactive
15,CC(=O)Nc1ccc(OC(=O)c2ccccc2O)cc1,inactive
16,CC(C)CN(C[C@@H](OP(=O)(O)O)[C@H](Cc1ccccc1)NC(=O)O[C@H]1CCOC1)S(=O)(=O)c1ccc(N)cc1,inactive
17,CC(=O)Nc1ccc(NC(=S)NC(=O)c2ccc(C(C)(C)C)cc2)cc1,inactive
18,C=CCN1CCCC1CNC(=O)c1cc(S(N)(=O)=O)cc(OC)c1OC (stereo unspecified),inactive
19,CCC(Oc1ccccc1)C(=O)N[C@@H]1C(=O)N2[C@@H]1SC(C)(C)[C@@H]2C(=O)O (stereo partly specified),inactive

row,Structure (SMILES),Potency
1,OCCCNc1ccccc1,inactive
2,CC(C)(C)C(=O)OCC(=O)[C@H]1CC[C@H]2[C@@H]3CCC4=CC(=O)CC[C@]4(C)[C@H]3CC[C@]12C,inactive
3,OC1OC[C@@H](O)[C@H](O)[C@@H]1O (stereo partly specified),inactive
4,CO/N=C(\C(=O)N[C@@H]1C(=O)N2C(C(=O)O)=C(CSc3nc(C)c(CC(=O)O)s3)CS[C@H]12)c1csc(N)n1,inactive
5,COC(=O)C(CN)c1c[nH]c2ccc(OC)cc12 (stereo unspecified),inactive
6,NCC[C@H](O)C(=O)N[C@@H]1C[C@H](N)[C@@H](O[C@H]2O[C@H](CN)CC[C@H]2N)[C@H](O)[C@H]1O[C@H]1O[C@H](CO)[C@@H](O)[C@H](N)[C@H]1O,inactive
7,COc1cc(S(C)=O)ccc1-c1nc2ncccc2[nH]1 (stereo unspecified),inactive
8,CCN(CC)C(=O)[C@]1(c2ccccc2)C[C@@H]1CN,inactive
9,C=CC[N@@+]12CC[C@@]34c5ccccc5N5/C=C6/[C@H]7C[C@H]8[C@@]9(CC[N@@+]8(CC=C)C/C7=C/CO)c7ccccc7N(/C=C(/[C@@H](C[C@@H]31)/C(=C\CO)C2)[C@H]54)[C@@H]69,inactive
10,O=C(O)c1cc(O)c2c(c1)[C@H]([C@H]1c3cc(C(=O)O)cc(O)c3C(=O)c3c(O[C@@H]4O[C@H](CO)[C@@H](O)[C@H](O)[C@H]4O)cccc31)c1cccc(O[C@@H]3O[C@H](CO)[C@@H](O)[C@H](O)[C@H]3O)c1C2=O,inactive
11,CC(CC=O)CCCC(C)(C)O (stereo unspecified),inactive
12,NC(Cc1ccccc1)C(=O)O (stereo unspecified),inactive
13,CC(C)c1nc(N(C)S(C)(=O)=O)nc(-c2ccc(F)cc2)c1/C=C/C(O)CC(O)CC(=O)O (stereo unspecified),inactive
14,CO[C@H]1C[C@H](O[C@H]2[C@H](C)[C@@H](O[C@@H]3O[C@H](C)C[C@H](N(C)C)[C@H]3O)[C@@H](C)C[C@]3(CO3)C(=O)[C@H](C)[C@@H](O)[C@@H](C)[C@@H](C)OC(=O)[C@@H]2C)O[C@@H](C)[C@@H]1O,inactive
15,C=CCOc1ccc(CC(=O)O)cc1Cl,inactive
16,CC(C)(Oc1ccc(C2CCCc3ccccc32)cc1)C(=O)O (stereo unspecified),inactive
17,COc1ccc([C@@H]2CC(=O)c3c(O)cc(O[C@@H]4O[C@H](CO[C@@H]5O[C@@H](C)[C@H](O)[C@@H](O)[C@H]5O)[C@@H](O)[C@H](O)[C@H]4O)cc3O2)cc1O,inactive
18,O=C(Cc1cccs1)N[C@@H]1C(=O)N2C(C(=O)[O-])=C(C[n+]3ccccc3)CS[C@H]12,inactive
